SIAE primary – human SIAE inhibitors, primary screen, biochemical, fluorescence polarization, FP-Rh probe, 1536-well HTS; SIAE FP-Rh probe binding; 370,000 compounds, 0.69% hits; inhibition, % at 9.66 µM; Sialate O-acetylesterase (Homo sapiens), Q9HAT2;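 active means inhibition above a cutoff: mean of compounds within the control limits plus 3 SD of those, cut at about 17% in these data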;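 further: 0% = plate median of compound wells and 100% = probe without SIAE protein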
Target sequence (Q9HAT2 whole entry, looked up): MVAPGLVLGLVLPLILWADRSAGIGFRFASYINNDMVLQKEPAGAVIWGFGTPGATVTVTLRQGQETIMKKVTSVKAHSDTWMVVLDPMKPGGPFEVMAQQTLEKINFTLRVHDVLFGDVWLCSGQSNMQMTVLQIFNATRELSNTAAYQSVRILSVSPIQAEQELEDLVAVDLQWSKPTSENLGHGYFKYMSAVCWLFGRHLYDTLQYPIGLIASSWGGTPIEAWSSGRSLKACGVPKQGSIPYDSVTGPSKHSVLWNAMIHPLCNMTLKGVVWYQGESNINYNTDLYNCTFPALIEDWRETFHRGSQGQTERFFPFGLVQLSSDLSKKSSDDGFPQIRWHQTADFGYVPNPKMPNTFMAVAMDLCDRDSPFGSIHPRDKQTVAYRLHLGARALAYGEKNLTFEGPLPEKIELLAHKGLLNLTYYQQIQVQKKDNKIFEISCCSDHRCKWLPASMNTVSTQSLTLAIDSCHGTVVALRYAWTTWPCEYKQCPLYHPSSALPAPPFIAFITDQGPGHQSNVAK
PRMT1 FP inh – PRMT1 methyltransferase inhibitors, primary screen, biochemical, fluorescence polarization | Protein arginine N-methyltransferase 1 (Homo sapiens), Q99873 | inhibition, % at 2.79 µM | recombinant PRMT1, activity-based probe fluorescence polarization | 370,000 compounds, 1.3% hits;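 active means inhibition above about 21% made by adding two undisclosed values, limit read from the data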
TCR CD3 inh – inhibitors of human TCR-CD3 interaction, primary screen, biochemical, fluorescence, TAMRA-labeled TCR probe | inhibition, % at 9.4 µM | AID 651800, 2012 | 360,000 compounds, 0.37% hits; in the data active means inhibition above about 19%;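 further: recombinant mutant TCR 2C K166C tagged with TAMRA read by polarization; 0% = receptor in buffer alone and 100% = receptor with positive control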
PME-1 inh – PME-1 inhibitors via competitive probe labeling, primary screen, biochemical, fluorescence polarization, FP-Rh probe, HTS; inhibition, % at 5.9 µM; 320,000 compounds, 0.53% hits; recombinant PME-1; Protein phosphatase methylesterase 1 (Homo sapiens), Q9Y570;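 active means inhibition above the campaign mean of all compounds plus 3 SD, cut at about 26% in these data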;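 further: competitive labeling of PME-1 active site by serine hydrolase directed probe; 0% = PME-1 with DMSO and 100% = wells lacking PME-1 enzyme; inhibitors block probe labeling so polarization falls and inhibition rises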
PAD4 FP inh – human PAD4 inhibitors, primary screen, biochemical, fluorescence polarization, 1536-well format; recombinant PAD4, RCA probe fluorescence polarization; inhibition, % at 6.36 µM; 330,000 compounds, 0.41% hits;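 active means percent inhibition above a cutoff equal to the mean of all tested compounds plus 3 SD, cut at about 15% in these data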;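 further: 0% = PAD4 with RCA probe and DMSO and 100% = probe without PAD4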
Fam108B inh – mouse Fam108B serine hydrolase inhibitors, primary screen, counter-screen for RBBP9 inhibitor project, biochemical, fluorescence polarization; AID 1947, 2009; inhibition, % at 9.51 µM; 300,000 compounds, 0.33% hits; recombinant Fam108B, FP-Rh probe fluorescence polarization;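 active means inhibition above the screen mean inhibition plus 3 SD, computed separately per campaign, cut at about 18% in these data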;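 further: inhibitors lower polarization as less probe binds the enzyme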
PRMT1 inh conf – PRMT1 methyltransferase inhibitors, confirmation, biochemical, fluorescence polarization, triplicate. shares compounds with PRMT1 FP inh. recombinant His-PRMT1, activity-based probe fluorescence polarization. inhibition, % at 2.79 µM. 3,300 compounds, 42% hits. AID 687036, 2013;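 active means mean inhibition across replicates above the hit cutoff derived for the earlier primary screen, cut at about 22% in these data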
* marks the source's active call; other numbers are inactive results; . = no result given. This is a sample that favours compounds with a hit; in the whole collection about 2.6% have one here.

SMILES	SIAE primary	PRMT1 FP inh	TCR CD3 inh	PME-1 inh	PAD4 FP inh	Fam108B inh	PRMT1 inh conf
Nc1n[nH]c(=S)n1/N=C1/C(=O)Nc2ccccc21	-2	43*	-3	.	.	.	40*
COC(=O)c1ccc(Cn2ccc3ccc(-c4ccc5ccn(C(=O)C6CCCCC6)c5c4)cc32)cc1	-3	1	.	.	.	.	.
CC(=O)Nc1ccc(NS(=O)(=O)c2ccc(CN3C(=O)c4cccnc4C3=O)cc2)cc1	-1	4	-6	-7	-1	-1	.
CC(=O)N1CCN(c2ccc(NC(=O)c3ccc(Cl)cc3)cc2)CC1	11	0	-6	1	-8	-3	.
COC(=O)[C@]12C[C@H](CC(=O)NCCCN3CCCC3=O)C(=O)N(Cc3cccc4ccccc34)C1=C[C@H](COCc1ccccc1)O[C@@H]2C	8	13	.	.	.	.	.
C[C@@H]1OCN(C)[C@H]2C[C@H]3c4[nH]c5cccc(-c6ccc7c(c6)OCO7)c5c4CCN3C[C@@H]12	8	0	.	.	.	.	.
Cn1c(SCc2nnc(-c3ccccc3Br)o2)nc2sc3c(c2c1=O)CCC3	-10	29*	0	1	1	-7	10
O=C1CSC(=S)N1/N=C/c1ccc2c(c1)OCCO2	-4	27*	-5	-5	-6	0	10
CCOC(=O)c1ccc(N2C(=O)CC(SCC(=O)Nc3ccc(S(N)(=O)=O)cc3)C2=O)cc1 (centres undefined)	-6	82*	-1	3	1	0	83*
COC(=O)C1CCN(C2CC(=O)N(c3cc(C)cc(C)c3)C2=O)CC1 (centres undefined)	-6	57*	0	0	0	0	-2
Cc1nc2ccc(NC(=O)c3cc(F)cc(F)c3)cc2c(=O)[nH]1	-1	4	.	.	.	.	.
O=C(c1ccc(N2CCOCC2)nc1)N1CCOCC1	2	-3	0	2	-2	3	.
N#Cc1c(-c2cccnc2)c2c([nH]c1=S)CCCC2	-4	45*	3	0	-4	3	32*
COc1ccccc1-n1c(SCC(=O)NCc2ccc3c(c2)OCO3)nc2cc([N+](=O)[O-])ccc21	8	84*	1	5	-3	4	26*
C[C@H]1CCC[C@@H](O)CC(=O)c2c(O)cc(O)cc2CC(=O)O1	0	2	.	.	.	.	.
Cc1ccc(N2CC(C(=O)OCC(=O)c3ccc([N+](=O)[O-])cc3)CC2=O)cc1 (centres undefined)	1	29*	3	-3	-7	2	48*
C[C@H]1[C@H](NC(=O)c2ccc(C(F)(F)F)cc2)CC[C@@]23CCCN2C(=O)CCC[C@@H]13	1	53*	.	.	.	.	0
CCCN1C(=O)S/C(=C\c2ccc(N3CCOCC3)o2)C1=O	2	26*	-3	-8	-2	-13	-72
Cc1ccc(SCC(=O)N=C2NC(=O)CS2)cc1	-2	52*	2	1	1	-1	3
CN1Cc2c(N3CCOCC3)nc3sc(C(=O)c4ccc(Br)cc4)c(N)c3c2CC1(C)C	8	11	-4	-3	-2	7	.
CCN(CC)CCCNC(=O)c1cn(CC)c2ccc(S(=O)(=O)N(C)C3CCCCC3)cc2c1=O	8	-5	0	14	2	-3	.
COc1cc(NC(=O)CCCOc2ccc(Cl)cc2Cl)c(C(=O)O)cc1OC	-1	3	-3	4	0	-3	.
Cc1occc1-c1nnc(SCC(=O)N2CCCCC2C)o1 (centres undefined)	-5	0	-4	1	1	.	.
Cc1ccc(-c2cc(C(=O)N(C)CC(=O)Nc3ccccc3Br)c3ccccc3n2)o1	1	30*	-1	2	1	0	39*
CCn1c(Cc2cccs2)nnc1SCC(=O)c1ccc(Cl)cc1	3	-1	.	.	.	.	.
SMILES	SIAE primary	PRMT1 FP inh	TCR CD3 inh	PME-1 inh	PAD4 FP inh	Fam108B inh	PRMT1 inh conf
Cn1c(CCC(=O)Nc2ccc(F)cc2)nc2cc(S(=O)(=O)N3CCOCC3)ccc21	8	0	-2	2	2	-1	.
Cc1ccc(/C=c2\sc3n(c2=O)CN(c2ccc(Br)cc2)CN=3)o1	-1	36*	2	3	1	4	5
CCOC(=O)[C@@]12CCCC=C1N(CCc1ccc(Cl)cc1)C(=O)[C@H]2CC(=O)NCc1ccc(OC)c(OC)c1	4	4	.	.	.	.	.
COC1=CC(=O)C=C(OC)C1=O	-4	56*	2	.	.	.	54*
Nc1nc2c(s1)CCc1ccccc1-2	11	26*	8	5	-4	-2	9
CCCOc1ccccc1NC(=O)/C=C/C(N)=O	-4	59*	3	-8	-1	0	36*
c1ccc(OCCNc2ccn3nc(-c4ccccc4)cc3n2)cc1	-12	3	-8	.	.	.	.
CCN1C(=O)/C(=C/c2ccc(C)o2)N(C)C1=S	0	45*	-6	4	4	5	1
COc1ccc2c(c1)CCCN2C(=O)C1CCCN(S(=O)(=O)c2cc(OC)ccc2OC)C1 (centres undefined)	-1	0	.	.	.	.	.
Cc1cc(C)cc(N(CCC#N)C(=O)CSC2=Nc3ccccc3C3CC=NN23)c1 (centres undefined)	1	5	10	-3	4	1	.
Cc1cc(F)ccc1C(=O)N1CCC(Oc2cccnc2)CC1	9	-4	.	.	.	.	.
C=CCn1c(SC(F)F)nc2scc(-c3ccco3)c2c1=O	6	64*	-2	-2	-6	-2	-1
CCOC(=O)[C@@]12CCCC=C1N(CCc1ccc(Cl)cc1)C(=O)[C@H]2CC(=O)NCc1ccc(C)o1	3	2	.	.	.	.	.
CCCCn1c(N)c(N(CCC(C)C)C(=O)CSc2nc3ccccc3n2C)c(=O)[nH]c1=O	-4	27*	-6	.	.	.	19
COc1ccc(OC)c(N=c2ssnc2Cl)c1	2	75*	3	-5	6	4	81*
CN(CC#Cc1ccccc1)C(N)=NC(=O)/C=C/c1ccccc1	0	-4	.	.	.	.	.
O=C(O)c1cccc(NS(=O)(=O)c2ccc(-c3ccc(S(=O)(=O)Nc4cccc(C(=O)O)c4)cc3)cc2)c1	-8	-2	8	0	-2	-3	.
COC(=O)[C@@H](N)CS	3	49*	-2	-2	-1	-2	75*
CCC[C@H]1[C@@H](NC(=O)c2cccc(N(C)C)c2)CC[C@@]23CCCN2C(=O)CCC[C@@H]13	4	-1	.	.	.	.	.

Screens: PubChem BioAssay, The Scripps Research Institute Molecular Screening Center
